From the supplement of paper PMC4840960
± gives the standard deviation of the averaged measurements.

Assays:
[1] = system: E18 rat cortical neuron-glia co-culture; experiment: fiber score / MBP score (myelination specific beyond OL differentiation) (ratio); higher = more myelination-specific MBP alignment; conditions: treatment time: 8 days (DIV5-DIV13)
Summary of the method: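 Papain-dissociated primary E18 rat cortical co-cultures, plated at 20,000 cells/well on poly-d-lysine/laminin 96-well plates, were exposed to library compounds at 1 or 5 µM in myelination medium between DIV5 and DIV13. Following fixation in 4 % paraformaldehyde, cultures were stained for MBP, Olig2 and DAPI, and four 10X fields per well were analysed in duplicate wells. Values are the ratio of fiber score (continuous MBP fiber length per Olig2+ nucleus) to MBP score (thresholded MBP area × intensity per Olig2+ nucleus).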

[2] = system: E18 rat cortical neuron-glia co-culture; experiment: myelination (MBP fiber length per Olig2+ nucleus), % of 1 µM DAPT response (DMSO = 0) (% of DAPT); higher = more myelination, active = 50 or more; conditions: treatment time: 8 days (DIV5-DIV13)
Summary of the method: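 Myelination, expressed as continuous straight MBP fiber length per Olig2+ nucleus, was normalised to 0.1 % DMSO as 0 and a 1 µM positive control as 100. The cultures were primary E18 rat cortical co-cultures dissociated with papain and plated at 20,000 cells/well on poly-d-lysine/laminin-coated 96-well plates. They received library compounds at 1 or 5 µM in myelination medium between DIV5 and DIV13. Analysis covered four 10X fields per well in duplicate wells after 4 % paraformaldehyde fixation and immunostaining for MBP and Olig2 with DAPI.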

SMILES | fiber score / MBP score ([1]; 1 µM) | fiber score / MBP score ([1]; 5 µM) | myelination ([2]; 1 µM) | myelination ([2]; 5 µM)
NC(N)=Nc1nc(CSCC/C(N)=N/S(N)(=O)=O)cs1 [Famotidine] | 0.875 | 0.752 | -13.8 (inactive) | -21.2 (inactive)
N[C@@H](C(=O)N[C@@H]1C(=O)N2C(C(=O)O)=C(Cl)CS[C@H]12)c1ccccc1 [Cefaclor] | 0.944 | 0.875 | 1.34 (inactive) | -10.6 (inactive)
COc1cc2nc(N3CCN(C(=O)c4ccco4)CC3)nc(N)c2cc1OC [Prazosin] | 0.568 | 1 | -38.1 (inactive) | 3.87 (inactive)
Cc1noc(NS(=O)(=O)c2ccc(N)cc2)c1C [Sulfisoxazole] | 0.958 | 0.834 | -3.97 (inactive) | -6.9 (inactive)
CC1=C(C/C=C(\C)CCC[C@H](C)CCC[C@H](C)CCCC(C)C)C(=O)c2ccccc2C1=O [Phylloquinone] | 0.894 | 0.723 | -4.4 (inactive) | -10.2 (inactive)
OCCN1C[C@H](O)[C@@H](O)[C@H](O)[C@H]1CO [Miglitol] | 0.881 | 0.788 | -7.81 (inactive) | -16.8 (inactive)
OC(c1cc(C(F)(F)F)nc2c(C(F)(F)F)cccc12)C1CCCCN1 (centres undefined) [Mefloquine] | 0.726 | 0.574 | -11.1 (inactive) | -31.7 (inactive)
Nc1ncnc2c1ncn2[C@@H]1O[C@H](CO)[C@@H](O)[C@@H]1O [Vidarabine] | 0.8 | 1.2 | -13.9 (inactive) | 24.3 (inactive)
CN(C)CCC(c1ccc(Br)cc1)c1ccccn1 (centres undefined) [Brompheniramine] | 0.611 | 0.693 | -14.9 (inactive) | -12.4 (inactive)
COC(=O)C1=C(C)NC(C)=C(C(=O)OCCN(C)Cc2ccccc2)C1c1cccc([N+](=O)[O-])c1 (centres undefined) [Nicardipine] | 0.629 | 0.824 | -8.17 (inactive) | -21.2 (inactive)
CC1(C)O[C@@H]2[C@@H](CO[C@@]3(COS(N)(=O)=O)OC(C)(C)O[C@@H]23)O1 [Topiramate] | 0.669 | 0.896 | -20.2 (inactive) | -11.6 (inactive)
N=C(N)NC(=O)c1nc(Cl)c(N)nc1N [Amiloride] | 0.887 | 0.827 | -12.4 (inactive) | 16.9 (inactive)
Nc1c2c(nc3ccccc13)CCCC2 [Tacrine] | 0.655 | 0.566 | -9.65 (inactive) | -14.9 (inactive)
Nc1nc2c(ncn2COC(CO)CO)c(=O)[nH]1 [Ganciclovir] | 0.944 | 1 | -5.82 (inactive) | 7.82 (inactive)
COc1ccc2c(c1)c(CC(=O)O)c(C)n2C(=O)c1ccc(Cl)cc1 [Indomethacin] | 0.699 | 0.877 | -12.4 (inactive) | -7.64 (inactive)
CCCCN1CCCC1CNC(=O)c1cc(C#N)c2ccccc2c1OC (centres undefined) [Nafadotride] | 0.516 | 0.414 | -15 (inactive) | -20.4 (inactive)
C[C@H]1O[C@@H](O[C@H]2[C@@H](O)C[C@H](O[C@H]3[C@@H](O)C[C@H](O[C@H]4CC[C@@]5(C)[C@H](CC[C@@H]6[C@@H]5C[C@@H](O)[C@]5(C)[C@@H](C7=CC(=O)OC7)CC[C@]65O)C4)O[C@@H]3C)O[C@@H]2C)C[C@H](O)[C@@H]1O [Digoxin] | 1.37 | 1.46 | 34 (inactive) | 68.2
CC(c1cc2ccccc2s1)N(O)C(N)=O (centres undefined) [Zileuton] | 0.599 | 0.628 | -6.73 (inactive) | -19.1 (inactive)
Cn1nnc2c(C(N)=O)ncn2c1=O [Temozolomide] | 0.532 | 0.773 | -29.3 (inactive) | -12.8 (inactive)
Clc1ccccc1CN1CCc2sccc2C1 [Ticlopidine] | 0.477 | 0.662 | -18.3 (inactive) | -14.2 (inactive)
CC(N/C(=N\C#N)Nc1ccncc1)C(C)(C)C (centres undefined) [Pinacidil] | 0.981 | 0.451 | 2.9 (inactive) | -19.7 (inactive)
Cc1c(OCC(F)(F)F)ccnc1C[S+]([O-])c1nc2ccccc2[nH]1 (centres undefined) [Lansoprazole] | 0.767 | 1.37 | -17.3 (inactive) | 65.6
CO/N=C(\C(=O)N[C@@H]1C(=O)N2C(C(=O)O)=C(COC(N)=O)CS[C@H]12)c1ccco1 [Cefuroxime] | 0.749 | 0.663 | -44.2 (inactive) | -51.7 (inactive)
COCC1=C(C(=O)OC(C)OC(=O)OC(C)C)N2C(=O)[C@@H](NC(=O)/C(=N\OC)c3csc(N)n3)[C@H]2SC1 (some centres undefined) [Cefpodoxime proxetil] | 0.721 | 0.866 | -20.2 (inactive) | -4.97 (inactive)
C[C@@H](O)[C@H]1C(=O)N2C(C(=O)O)=C(S[C@@H]3CN[C@H](C(=O)N(C)C)C3)[C@H](C)[C@H]12 [Meropenem] | 0.99 | 0.804 | 2.11 (inactive) | -19.5 (inactive)
C[C@H]1C[C@@H]2[C@H]([C@@H](O)C[C@@]3(C)[C@H]2CC[C@]3(O)C(=O)CO)[C@@]2(C)C=CC(=O)C=C12 [Methylprednisolone] | 0.918 | 1.01 | -0.665 (inactive) | 2.01 (inactive)

SMILES | fiber score / MBP score ([1]; 1 µM) | fiber score / MBP score ([1]; 5 µM) | myelination ([2]; 1 µM) | myelination ([2]; 5 µM)
Brc1c(NC2=NCCN2)ccc2nccnc12 [Brimonidine] | 0.915 | 0.784 | -13.9 (inactive) | -32 (inactive)
CN(C)c1nc(N(C)C)nc(N(C)C)n1 [Altretamine] | 0.923 | 0.901 | -3.29 (inactive) | -4.16 (inactive)
CCN(CC)CCNC(=O)c1cc(Cl)c(N)cc1OC [Metoclopramide] | 0.848 | 0.91 | -6.65 (inactive) | -2.72 (inactive)
CCCC(CCC)C(=O)O [Valproic Acid] | 0.837 | 0.944 | -6.19 (inactive) | -3.27 (inactive)
NS(=O)(=O)c1cc2c(cc1Cl)NCNS2(=O)=O [Hydrochlorothiazide] | 0.749 | 0.819 | -8.91 (inactive) | -12.5 (inactive)
CCOC(=O)[C@H](CCc1ccccc1)N[C@@H](C)C(=O)N1[C@H](C(=O)O)C[C@@H]2CCC[C@@H]21 [Ramipril] | 0.635 ± 0.29 | 0.628 ± 0.47 | -11.2 (inactive) | -8.93 (inactive)
CCN1CCC[C@H]1CNC(=O)c1c(O)c(Cl)cc(Cl)c1OC [Raclopride] | 1.05 | 0.709 | 18.4 (inactive) | -30.6 (inactive)
CC(C)(C)NCC(O)c1cc(O)cc(O)c1 (centres undefined) [Terbutaline] | 0.31 | 0.251 | -15.9 (inactive) | -16.6 (inactive)
CCCC1O[C@@H]2C[C@H]3[C@@H]4CCC5=CC(=O)C=C[C@]5(C)[C@H]4[C@@H](O)C[C@]3(C)[C@]2(C(=O)CO)O1 (some centres undefined) [Budesonide] | 0.86 | 0.762 | 3.65 (inactive) | -18.8 (inactive)
COc1ccnc(C[S+]([O-])c2nc3cc(OC(F)F)ccc3[nH]2)c1OC (centres undefined) [Pantoprazole] | 0.86 | 0.933 | -9.58 (inactive) | 1.97 (inactive)
Cc1cn([C@H]2C[C@H](N=[N+]=[N-])[C@@H](CO)O2)c(=O)[nH]c1=O [Zidovudine] | 0.929 | 0.666 | 11.9 (inactive) | -21.5 (inactive)
CC[C@H](C)C(=O)O[C@H]1C[C@H](O)C=C2C=C[C@H](C)[C@H](CC[C@@H](O)C[C@@H](O)CC(=O)O)[C@H]21 [Pravastatin] | 0.899 | 0.809 | 2.73 (inactive) | -17.4 (inactive)
O=C1CC[C@@H](C(=O)N2CSC[C@H]2C(=O)O)N1 [Pidotimod] | 0.869 | 0.881 | -7.34 (inactive) | -4.26 (inactive)
CC(C)[C@H](N)C(=O)OCCOCn1cnc2c(=O)nc(N)[nH]c21 [Valaciclovir] | 0.731 | 0.774 | -21.7 (inactive) | -19 (inactive)
C[N+]1(C)CCC(OC(=O)C(O)(c2ccccc2)C2CCCC2)C1 (centres undefined) [Glycopyrrolate] | 0.689 ± 0.14 | 0.888 ± 0.085 | -12.1 (inactive) | -2.31 (inactive)
COCCOC(=O)C1=C(C)NC(C)=C(C(=O)OC(C)C)C1c1cccc([N+](=O)[O-])c1 (centres undefined) [Nimodipine] | 0.486 | 0.338 | -18.6 (inactive) | -24.9 (inactive)
CNCCCCOc1ccccc1Cc1ccccc1 [Bifemelane] | 0.512 | 0.543 | -39.7 (inactive) | -28.5 (inactive)
CC(C)Oc1ccc2c(=O)c(-c3ccccc3)coc2c1 [Ipriflavone] | 0.908 | 0.957 | -8.04 (inactive) | -7.62 (inactive)
Cc1nc2n(c(=O)c1CCN1CCC(c3noc4cc(F)ccc34)CC1)CCCC2 [Risperidone] | 0.936 | 0.565 | -7.71 (inactive) | -15.1 (inactive)
CC(COc1ccccc1)NC(C)C(O)c1ccc(O)cc1 (centres undefined) [Isoxsuprine] | 0.798 | 0.841 | -4.41 (inactive) | -2.46 (inactive)
Cc1cccc(C)c1NC(=O)C1CCCCN1C (centres undefined) [Mepivacaine] | 0.728 | 0.864 | -12.3 (inactive) | -4.33 (inactive)
Cc1ccc(C)c(OCCCC(C)(C)C(=O)O)c1 [Gemfibrozil] | 0.476 | 0.995 | -13.7 (inactive) | -7.17 (inactive)
CNC(=C[N+](=O)[O-])NCCSCc1csc(CN(C)C)n1 [Nizatidine] | 0.895 | 0.816 | -8.02 (inactive) | -29.5 (inactive)
Nc1ccc(S(=O)(=O)c2ccc(N)cc2)cc1 [Dapsone] | 0.932 | 0.925 | -3.07 (inactive) | -4.22 (inactive)
O=C(O)c1cc(-c2ccc(F)cc2F)ccc1O [Diflunisal] | 0.772 | 1.08 | -4.48 (inactive) | 6.86 (inactive)
